For part of these data: Potency and affinity values are given separately.
Key:
Design in all cases: scale not given: direction of the effect not stated beside the values
[1] = target: Protein translocase subunit SecA (Escherichia coli (strain K12)) (UniProt P10408); test: Assay to Identify E. coli SecA ATPase Inhibitors; format: functional; details: 30 µM
[2] = target: T1, Ubiquitin-activating enzyme e1, putative (Leishmania donovani (strain BPK282A1)) (UniProt E9BSI1); test: Leishmania donovani Ubiquitin Activating Enzyme (LdE1); format: functional; details: 30 µM
T1 sequence (whole entry): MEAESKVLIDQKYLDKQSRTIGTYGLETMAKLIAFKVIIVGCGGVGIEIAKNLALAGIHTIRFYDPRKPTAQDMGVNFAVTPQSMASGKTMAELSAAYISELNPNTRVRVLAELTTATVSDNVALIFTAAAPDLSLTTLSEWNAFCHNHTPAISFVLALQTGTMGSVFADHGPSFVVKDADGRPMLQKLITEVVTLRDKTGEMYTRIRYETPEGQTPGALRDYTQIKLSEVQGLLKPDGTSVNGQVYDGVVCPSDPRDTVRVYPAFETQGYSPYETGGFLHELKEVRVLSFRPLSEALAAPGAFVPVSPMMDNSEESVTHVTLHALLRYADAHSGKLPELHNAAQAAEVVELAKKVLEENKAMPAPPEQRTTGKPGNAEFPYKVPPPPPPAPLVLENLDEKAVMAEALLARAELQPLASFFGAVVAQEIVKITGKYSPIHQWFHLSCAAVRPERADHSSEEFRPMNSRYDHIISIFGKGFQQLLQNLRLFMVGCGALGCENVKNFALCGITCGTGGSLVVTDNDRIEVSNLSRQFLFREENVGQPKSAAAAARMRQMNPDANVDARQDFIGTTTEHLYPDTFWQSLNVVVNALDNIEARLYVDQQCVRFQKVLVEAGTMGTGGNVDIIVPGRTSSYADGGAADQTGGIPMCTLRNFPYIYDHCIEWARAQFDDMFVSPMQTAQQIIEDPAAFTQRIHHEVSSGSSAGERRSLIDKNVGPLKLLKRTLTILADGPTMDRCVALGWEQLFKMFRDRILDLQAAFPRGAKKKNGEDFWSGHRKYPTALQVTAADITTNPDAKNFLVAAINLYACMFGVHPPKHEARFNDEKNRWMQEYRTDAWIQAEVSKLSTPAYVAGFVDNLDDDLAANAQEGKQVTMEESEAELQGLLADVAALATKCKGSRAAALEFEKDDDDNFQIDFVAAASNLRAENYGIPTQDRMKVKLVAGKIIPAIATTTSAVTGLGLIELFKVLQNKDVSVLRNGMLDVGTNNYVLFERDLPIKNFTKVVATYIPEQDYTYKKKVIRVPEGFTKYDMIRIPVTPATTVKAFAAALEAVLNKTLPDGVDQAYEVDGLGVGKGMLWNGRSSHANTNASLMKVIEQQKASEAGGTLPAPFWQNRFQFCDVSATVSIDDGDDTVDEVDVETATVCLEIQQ

[3] = target: AMP-activated protein kinase, AMPK (Homo sapiens) (UniProt P54646+O43741+P54619+Q9UGJ0+Q9Y478+Q13131+Q9UGI9); test: AMP-dependent Kinase enzyme assay. An in vitro enzyme assay that detects ADP turnover that is directly proportional to AMPK activity. This uses naive AMPK that is activated during the assay with MK-8722; format: functional; details: 30 µM
[4] = target: Sialic acid-binding Ig-like lectin 9 (Homo sapiens) (UniProt Q9Y336); test: Hs-Siglec9 ALPHAscreen SOP 20170721; details: 10 µM
Sialic acid-binding Ig-like lectin 9 (Homo sapiens), sequence (Q9Y336 whole entry): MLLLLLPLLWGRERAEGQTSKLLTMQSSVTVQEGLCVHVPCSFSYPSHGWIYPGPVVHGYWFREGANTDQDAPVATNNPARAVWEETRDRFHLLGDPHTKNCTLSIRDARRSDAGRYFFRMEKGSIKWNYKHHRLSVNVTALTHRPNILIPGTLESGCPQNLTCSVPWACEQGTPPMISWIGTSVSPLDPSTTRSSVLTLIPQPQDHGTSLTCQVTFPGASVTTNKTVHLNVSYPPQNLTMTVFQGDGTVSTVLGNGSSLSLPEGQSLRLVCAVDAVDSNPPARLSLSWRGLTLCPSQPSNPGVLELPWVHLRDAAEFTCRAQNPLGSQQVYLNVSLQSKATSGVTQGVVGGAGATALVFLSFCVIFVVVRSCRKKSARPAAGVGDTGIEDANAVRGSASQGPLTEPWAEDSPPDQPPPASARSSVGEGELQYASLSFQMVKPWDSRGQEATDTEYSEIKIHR

[5] = system: Trypanosoma cruzi; test: Trypanosoma cruzi phosphomannomutase and mannose-1-phosphate guanylyltransferase assay; format: functional; details: 10 µM
[6] = target: T2, Arginase-2, mitochondrial (Homo sapiens) (UniProt P78540); test: in vitro enzyme assay to detect the production of urea directly proportional to the activity of Arginase II; format: functional; details: 33.3 µM; note: in the data most compounds retested in dose-response had high values
T2 sequence (whole entry): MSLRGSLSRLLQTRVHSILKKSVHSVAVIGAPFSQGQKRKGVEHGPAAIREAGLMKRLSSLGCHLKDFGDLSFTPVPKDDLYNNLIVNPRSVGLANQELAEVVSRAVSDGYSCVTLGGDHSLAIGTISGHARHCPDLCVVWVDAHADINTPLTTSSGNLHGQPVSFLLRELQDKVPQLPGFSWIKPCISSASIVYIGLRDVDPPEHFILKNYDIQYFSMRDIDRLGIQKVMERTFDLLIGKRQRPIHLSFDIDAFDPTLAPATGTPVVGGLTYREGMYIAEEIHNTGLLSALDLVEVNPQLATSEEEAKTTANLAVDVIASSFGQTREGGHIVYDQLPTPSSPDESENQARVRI

[7] = target: T3, Proteasome subunit beta (Trypanosoma cruzi) (UniProt O96673); test: Trypanosoma cruzi proteasome chymotrypsin-like activity (TcProtChymo) assay.; note: in the data most compounds retested in dose-response had high values; format: functional; details: 9.37 µM
T3 sequence (whole entry): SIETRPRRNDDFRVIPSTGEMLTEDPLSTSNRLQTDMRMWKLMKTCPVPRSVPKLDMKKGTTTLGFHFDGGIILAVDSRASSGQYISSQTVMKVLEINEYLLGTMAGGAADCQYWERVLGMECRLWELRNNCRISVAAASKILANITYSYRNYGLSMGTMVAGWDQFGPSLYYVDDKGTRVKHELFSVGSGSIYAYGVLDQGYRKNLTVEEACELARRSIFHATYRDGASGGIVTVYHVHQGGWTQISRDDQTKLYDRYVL

[8] = species on record: Homo sapiens; test: To identify inhibition of the IFN signalling (Jak-Stat) pathway via expression of an eGFP reporter gene under the control of an IFN-stimulated response element (ISRE) containing MxA promoter.; format: functional; details: 30 µM
[9] = target: T4, Tyrosyl-tRNA synthetase, putative (Trypanosoma cruzi (strain CL Brener)) (UniProt Q4DSP6); test: Trypanosoma cruzi tyrosyl tRNA synthetase (TcYRS) _High Tyrosine SOP; format: functional; details: 30 µM; note: in the data most compounds retested in dose-response had high values
T4 sequence (whole entry): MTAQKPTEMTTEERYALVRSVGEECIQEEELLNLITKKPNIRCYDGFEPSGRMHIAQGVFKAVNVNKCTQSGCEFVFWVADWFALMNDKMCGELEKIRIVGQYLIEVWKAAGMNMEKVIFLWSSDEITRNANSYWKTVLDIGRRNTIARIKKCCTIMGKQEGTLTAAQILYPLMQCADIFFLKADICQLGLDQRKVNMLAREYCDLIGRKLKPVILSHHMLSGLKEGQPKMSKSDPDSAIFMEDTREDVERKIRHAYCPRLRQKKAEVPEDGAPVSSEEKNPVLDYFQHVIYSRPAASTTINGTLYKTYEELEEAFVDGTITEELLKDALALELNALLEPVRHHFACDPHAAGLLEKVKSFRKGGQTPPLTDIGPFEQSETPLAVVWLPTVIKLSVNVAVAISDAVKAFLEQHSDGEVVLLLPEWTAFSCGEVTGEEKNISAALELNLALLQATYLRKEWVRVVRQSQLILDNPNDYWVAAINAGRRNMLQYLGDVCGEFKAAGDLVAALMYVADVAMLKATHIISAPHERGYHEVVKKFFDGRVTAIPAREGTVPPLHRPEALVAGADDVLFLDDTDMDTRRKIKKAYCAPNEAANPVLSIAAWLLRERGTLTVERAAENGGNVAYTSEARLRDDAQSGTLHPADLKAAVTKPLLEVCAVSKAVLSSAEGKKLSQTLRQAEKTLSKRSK

[10] = target: T4, Tyrosyl-tRNA synthetase, putative (Trypanosoma cruzi (strain CL Brener)); test: Trypanosoma cruzi tyrosyl tRNA synthetase (TcYRS) SOP; format: functional; details: 30 µM
[11] = target: Chromo domain-containing protein 1 (Saccharomyces cerevisiae (strain ATCC 204508 / S288c) (Baker's yeast)) (UniProt P32657); test: ScCHD-1 Enzyme Inhibition Assay; format: functional; details: 30 µM; note: in the data most compounds retested in dose-response had high values
Chromo domain-containing protein 1 (Saccharomyces cerevisiae (strain ATCC 204508 / S288c) (Baker's yeast)), sequence (P32657 whole entry, the tested form may be a part): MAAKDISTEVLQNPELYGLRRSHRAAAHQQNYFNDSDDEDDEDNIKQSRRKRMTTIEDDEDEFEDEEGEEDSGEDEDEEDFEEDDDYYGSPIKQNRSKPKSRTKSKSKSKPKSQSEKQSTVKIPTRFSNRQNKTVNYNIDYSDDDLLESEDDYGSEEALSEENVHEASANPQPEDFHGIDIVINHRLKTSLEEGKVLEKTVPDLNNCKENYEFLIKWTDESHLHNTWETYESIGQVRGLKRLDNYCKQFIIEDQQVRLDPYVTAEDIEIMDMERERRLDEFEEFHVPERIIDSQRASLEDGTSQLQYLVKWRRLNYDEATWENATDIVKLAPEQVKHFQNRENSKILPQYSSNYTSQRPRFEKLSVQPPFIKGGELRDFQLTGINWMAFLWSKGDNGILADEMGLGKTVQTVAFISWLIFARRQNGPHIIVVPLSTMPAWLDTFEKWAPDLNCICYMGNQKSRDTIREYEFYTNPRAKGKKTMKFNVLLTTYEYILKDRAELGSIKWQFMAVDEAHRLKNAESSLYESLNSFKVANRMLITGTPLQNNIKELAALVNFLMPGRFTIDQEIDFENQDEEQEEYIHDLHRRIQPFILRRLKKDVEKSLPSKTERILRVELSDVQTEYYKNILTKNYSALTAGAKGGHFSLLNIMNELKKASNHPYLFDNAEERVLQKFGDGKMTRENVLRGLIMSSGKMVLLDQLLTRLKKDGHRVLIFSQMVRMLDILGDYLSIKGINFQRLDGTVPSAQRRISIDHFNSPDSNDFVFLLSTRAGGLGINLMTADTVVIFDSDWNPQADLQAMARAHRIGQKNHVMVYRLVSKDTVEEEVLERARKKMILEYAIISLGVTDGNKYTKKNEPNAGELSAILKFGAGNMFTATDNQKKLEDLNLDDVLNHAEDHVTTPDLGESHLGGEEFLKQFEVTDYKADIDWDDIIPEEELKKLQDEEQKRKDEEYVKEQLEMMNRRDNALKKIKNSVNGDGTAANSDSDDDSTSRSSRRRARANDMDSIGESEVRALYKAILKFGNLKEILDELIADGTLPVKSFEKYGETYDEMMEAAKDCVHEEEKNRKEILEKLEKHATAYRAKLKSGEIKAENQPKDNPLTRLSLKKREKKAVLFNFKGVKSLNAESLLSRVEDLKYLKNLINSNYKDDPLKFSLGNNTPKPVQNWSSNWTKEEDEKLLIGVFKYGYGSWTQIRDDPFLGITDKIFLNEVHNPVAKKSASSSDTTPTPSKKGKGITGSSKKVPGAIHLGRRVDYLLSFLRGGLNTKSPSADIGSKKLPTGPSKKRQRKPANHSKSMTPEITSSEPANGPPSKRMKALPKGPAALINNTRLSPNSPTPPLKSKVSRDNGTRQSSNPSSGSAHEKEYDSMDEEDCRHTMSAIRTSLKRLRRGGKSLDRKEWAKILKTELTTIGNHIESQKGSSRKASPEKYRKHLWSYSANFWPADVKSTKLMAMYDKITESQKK

Protein translocase subunit SecA (Escherichia coli (strain K12)), sequence (P10408 whole entry): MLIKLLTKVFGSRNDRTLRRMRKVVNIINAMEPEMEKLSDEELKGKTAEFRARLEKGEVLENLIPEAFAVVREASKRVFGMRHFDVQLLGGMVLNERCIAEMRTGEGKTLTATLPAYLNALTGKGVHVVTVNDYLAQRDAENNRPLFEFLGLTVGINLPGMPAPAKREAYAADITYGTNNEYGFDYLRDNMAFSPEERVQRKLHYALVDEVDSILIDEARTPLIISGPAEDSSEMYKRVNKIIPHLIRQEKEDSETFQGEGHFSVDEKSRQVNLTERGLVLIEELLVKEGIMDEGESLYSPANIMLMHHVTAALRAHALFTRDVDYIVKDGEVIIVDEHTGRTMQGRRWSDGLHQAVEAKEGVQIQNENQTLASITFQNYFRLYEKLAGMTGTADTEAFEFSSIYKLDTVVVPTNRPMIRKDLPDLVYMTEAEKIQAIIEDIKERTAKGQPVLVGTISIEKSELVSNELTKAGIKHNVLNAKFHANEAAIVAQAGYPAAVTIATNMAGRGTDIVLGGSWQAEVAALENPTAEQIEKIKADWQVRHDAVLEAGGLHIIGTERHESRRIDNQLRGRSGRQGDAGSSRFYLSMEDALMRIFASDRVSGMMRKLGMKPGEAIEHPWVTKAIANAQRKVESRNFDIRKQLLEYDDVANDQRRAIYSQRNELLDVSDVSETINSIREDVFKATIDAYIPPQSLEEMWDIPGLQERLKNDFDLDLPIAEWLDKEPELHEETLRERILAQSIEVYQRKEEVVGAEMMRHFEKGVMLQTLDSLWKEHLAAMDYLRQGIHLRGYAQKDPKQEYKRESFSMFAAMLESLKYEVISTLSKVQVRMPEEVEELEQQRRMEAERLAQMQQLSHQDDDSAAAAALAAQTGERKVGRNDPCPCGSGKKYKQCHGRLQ

| Compound | Percent Effect [1] [%] | Percent Effect [2] [%] | Percent Effect [3] [%] | Percent Effect [4] [%] | Percent Effect [5] [%] | Percent Effect [6] [%] | Percent Effect [7] [%] | Percent Effect [8] [%] | Percent Effect [9] [%] | Percent Effect [10] [%] | Percent Effect [11] [%] |
| --- | --- | --- | --- | --- | --- | --- | --- | --- | --- | --- | --- |
| CCC(C)(C)NC(=O)C1CC(=O)N(CC2CC2)C1 (stereo unspecified) | -2.71 | 13.5 | 9.25 | -3.89 | -7.15 | 3.14 | 11.3 | 17.7 | 2.97 | -18.3 | -7.51 |
| CNC(=O)Nc1cc(-c2ccc(Br)cc2)nn1CCO | -6.67 | 10.5 | 0.242 | 1.93 | 5.94 | -16.6 | 3.16 | -5.7 | 4.25 | 2.6 | -2.66 |
| Cc1ccc(CN2Cc3c(C(=O)N(C)C)nn(C)c3C2)s1 | -0.916 | -19.2 | -24.4 | 6.15 | 6.75 | -1.2 | 7.79 | -12.5 | 3.12 | 11.1 | -3.35 |
| NCCn1nc(C2CCN(Cc3ccc(Cl)c(Cl)c3)C2)c2nccnc21 (stereo unspecified) | -3.22 | -14.9 | 7.43 | 0.383 | 2.37 | -4.41 | 8.74 | 7.68 | 1.07 | -1.3 | -23.3 |
| CCOC(=O)N1CCC(C(=O)c2cc(F)ccc2F)CC1 | -3.27 | -2.63 | 4.38 | -6.37 | -1.69 | 4.98 | -3.34 | 10.2 | -1.47 | -4.88 | -0.881 |
| Cc1ccc(N2CC3(CCN(C(=O)c4ccoc4)C3)C2)nn1 | -2.51 | 15.6 | 2.65 | 11.4 | 3.64 | -143 | 9.48 | 0.925 | 5.38 | 13.6 | -5.33 |
| O=C(NCCc1nnc2n1CCC2)NCC1(c2cccc(F)c2)CC1 | -7.67 | -5.26 | 5.7 | -1.62 | 2.43 | 0 | -1.44 | -9.73 | 2.13 | 5.2 | 1.42 |
| OCCOCCN1CCCC1c1nc2cc(F)ccc2[nH]1 (stereo unspecified) | 7.36 | 21.9 | -1.73 | -1.07 | -13.1 | -2.4 | 14.3 | 9.67 | 11.5 | 18.5 | -1.92 |
| COCc1ncn2c1CN(C(=O)C1CC=CC1)CC2 | -10.3 | 2.7 | -2.21 | -3.27 | -2.64 | -1.74 | 3.69 | 2.37 | 6.45 | 11.1 | 0.611 |
| O=C(N1CCCC1)N1CCO[C@H]2[C@@H](Oc3ccccn3)CC[C@@H]21 | 0.00913 | 2.67 | 13.9 | -0.922 | -4.92 | 4.43 | -1.85 | 12.7 | 4.25 | 3.85 | 1.67 |
| c1cnnc(N2CCCC2CNCc2cc[nH]n2)c1 (stereo unspecified) | -2.52 | 0 | 4.85 | -5.55 | 4.89 | 3.45 | -1.34 | -3.22 | 1.47 | 7.32 | -6.65 |
| O=C(CSc1nncs1)N1CCN(Cc2ccc(Cl)s2)CC1 | -2.74 | 5.48 | 4.99 | 1.5 | 5.88 | 0 | 18.1 | 16.3 | 4.3 | 12.5 | -13.2 |
| CCN(Cc1cccc(Cl)c1)Cn1nc(C)c2c(C)onc2c1=O | -8.55 | 8.11 | -4.63 | 2.84 | -3.68 | -0.802 | -0.18 | 14.3 | 1.48 | 1.24 | -6.67 |
| CN(C)c1cncc(C2CCN(CCO)CC2)n1 | -3.32 | 12.2 | 5.42 | -1.62 | -2.96 | -3.94 | 8.74 | 8.75 | 7.53 | 16.9 | -15.7 |
| CCNC(=O)N(C)Cc1ccc(SC)c(OC)c1 | -3.35 | 21.6 | -5.93 | 0.171 | 4.49 | 7.92 | 9.72 | -1.36 | 7.92 | 3.66 | 92.2 |
| CN(C)CCN(Cc1cccc(C(F)(F)F)c1)C(=O)c1cc[nH]n1 | 1.05 | -4.17 | -0.743 | -0.91 | -4.57 | 2.65 | 5.61 | 6.86 | -3.16 | -10.3 | -3.17 |
| CN1CCCC[C@@H]2[C@H]1[C@@H](c1ccccc1)CCN2C(=O)c1ccccc1 | -2.17 | -12.2 | 2.42 | 3.03 | 4.54 | 0.696 | 15.6 | -13.3 | 7.53 | 14.3 | -12.5 |
| CCN1CCN(C2CCN(Cc3cc(C)on3)CC2)C1=O | -6.77 | 5.06 | 1.9 | -3.3 | 8.21 | -3.04 | 7.94 | 1.37 | 3.45 | 8.86 | -13.6 |
| c1nc(CCC2CCCN2)cc(N2CCCOCC2)n1 (stereo unspecified) | -4.1 | 9.46 | 11.8 | -4.56 | -6.13 | -3.02 | 9.36 | 10.3 | 3.23 | 6.49 | -5.74 |
| O=C(CN1CCCCC1Cn1cncn1)NC1CCN(C2CC2)CC1 (stereo unspecified) | -0.975 | -2.7 | -4.13 | 22.5 | 3.28 | -1.43 | 5.86 | 2.27 | 2.65 | 7.32 | -11.3 |
| CC(C)Cc1noc(CN2CCN(CCOc3ccc(Cl)cc3)CC2)n1 | -5.56 | 21.1 | -0.366 | 9.07 | 5.08 | -3.83 | 14.7 | 32.7 | 5.39 | 19.5 | -8.42 |

Reference: ChEMBL document CHEMBL3988442, “University of Dundee, Small-Polar-MMV Screening Library” (2021)
